{"source": "PubChem BioAssay AID1422", "about": "(Emory University Molecular Libraries Screening Center, 2008)", "note": "Hit rate of the full screen: of about 260,000 compounds, about 1,300 (0.5%) were called active.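 Rule for the calls: active = percent inhibition above 40 after rounding to a whole number; inactive = the rest.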 Shown is part of a subset that was picked to be rich in actives."}
{"biological_target": "Prostaglandin E2 receptor EP2 subtype (Homo sapiens) (UniProt P43116)", "sequence (P43116 whole entry, looked up)": "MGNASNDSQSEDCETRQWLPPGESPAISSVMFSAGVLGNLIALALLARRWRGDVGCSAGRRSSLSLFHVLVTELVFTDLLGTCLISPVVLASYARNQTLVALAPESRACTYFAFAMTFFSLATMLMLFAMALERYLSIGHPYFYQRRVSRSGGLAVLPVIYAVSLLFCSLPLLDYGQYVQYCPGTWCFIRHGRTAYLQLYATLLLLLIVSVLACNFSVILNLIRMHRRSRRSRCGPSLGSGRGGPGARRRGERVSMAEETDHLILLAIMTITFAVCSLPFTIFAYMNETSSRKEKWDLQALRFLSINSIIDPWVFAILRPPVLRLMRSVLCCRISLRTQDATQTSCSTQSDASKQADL", "experiment": "blockers of PGE2-driven EP2 cAMP signalling – TR-FRET cAMP, C6 glioma cells, primary screen (AID 1422);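 note: rat C6 glioma host cells with rolipram phosphodiesterase inhibitor present; the protocol text gives 20 µM as final concentration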", "settings": "C6 glioma cells expressing human EP2, cAMP TR-FRET; at 25 µM; hits give high values; cells stimulated with saturating PGE2"}
{"molecule": "CC(=O)Nc1ccc(-c2csc(NC=C3C(=O)OC(C)(C)OC3=O)n2)cc1", "inhibition": "2.63% (inactive)"}
{"molecule": "NC(N)=N/N=C/c1ccc(Cl)c([N+](=O)[O-])c1", "inhibition": "5.88% (inactive)"}
{"molecule": "COc1ccc(CNC(=O)C2C3CCC4(CN(CCc5ccccc5)C(=O)C24)O3)cc1", "note": "(stereo unspecified)", "inhibition": "8.25% (inactive)"}
{"molecule": "CN(C)S(=O)(=O)c1ccc(S(=O)(=O)N2CCN(c3ccccc3F)CC2)cc1", "inhibition": "15.4% (inactive)"}
{"molecule": "c1ccc(-c2cc3c(NCC4COc5ccccc5O4)ncnc3s2)cc1", "note": "(stereo unspecified)", "inhibition": "99.7% (active)"}
{"molecule": "Cc1cc2ccccc2n1CCNC(=O)COc1ccc2ccccc2c1", "inhibition": "73.2% (active)"}
{"molecule": "COc1ccc(C(O)CN2CCC(O)(c3ccc4c(c3)OCO4)CC2)cc1", "note": "(stereo unspecified)", "inhibition": "6.32% (inactive)"}
{"molecule": "Cc1ccc(CNS(=O)(=O)c2cccc(S(=O)(=O)N3CCCC3)c2)cc1", "inhibition": "10.8% (inactive)"}
{"molecule": "COc1ccc(NS(=O)(=O)c2ccc(NC(=O)C(C)(C(F)(F)F)C(F)(F)F)cc2)nn1", "inhibition": "14.1% (inactive)"}
{"molecule": "Cc1c(NC(=O)c2cc(-c3ccc(Cl)s3)nc3ccccc23)c(=O)n(-c2ccccc2)n1C", "inhibition": "13.1% (inactive)"}
{"molecule": "Cc1ccc(C)c2nc(SCC(=O)Nc3ccccc3-c3ccccc3)c(C#N)cc12", "inhibition": "13.9% (inactive)"}
{"molecule": "CCN1/C(=C/c2ccc3ccc(C)cc3[n+]2CC)Sc2ccccc21", "inhibition": "49.2% (active)"}
{"molecule": "O=C(CN1CCC(n2nnc3cc(F)ccc32)CC1)Nc1cccc(F)c1", "inhibition": "10.2% (inactive)"}
{"molecule": "COc1ccc(C2(C(=O)NCCn3nc(-c4cccs4)ccc3=O)CC2)cc1", "inhibition": "4.83% (inactive)"}
{"molecule": "CCOc1cc(-c2c(C#N)c(N)nc(-c3ccccc3)c2CC)ccc1O", "inhibition": "42.1% (active)"}
{"molecule": "CCn1c(C)cc2cc(NC(=O)CCCn3nc(C)cc3C)ccc21", "inhibition": "6.1% (inactive)"}
{"molecule": "Cc1ccc2c(c1)C1CN(C)CCC1N2C(=S)Nc1ccc(Cl)cc1Cl", "note": "(stereo unspecified)", "inhibition": "15.3% (inactive)"}
{"molecule": "CCc1ccc2nc3sc(C(=O)NCc4ccc5c(c4)OCO5)c(N)c3cc2c1", "inhibition": "13.9% (inactive)"}
{"molecule": "Cc1cccc2cc(CN(Cc3cccs3)Cc3nnnn3C3CCCCC3)c(=O)[nH]c12", "inhibition": "2.93% (inactive)"}
{"molecule": "COc1ccc2c(c1)NC1(CCN(C(=O)c3cnsc3)CC1)c1cccn1-2", "inhibition": "9.97% (inactive)"}
{"molecule": "c1ccc2sc(NN=C3CCCC3)nc2c1", "inhibition": "1.63% (inactive)"}
{"molecule": "CCc1c(-c2ccccc2)nc(N)c(C#N)c1-c1cccs1", "inhibition": "5.93% (inactive)"}
{"molecule": "N#CC1=C(N)Oc2cc(O)ccc2C1C1CCCCC1", "note": "(stereo unspecified)", "inhibition": "7.43% (inactive)"}
{"molecule": "O=S(=O)(O)c1ccc(O)c2ncccc12.O=S(=O)(O)c1ccc(O)c2ncccc12.[Zn]", "inhibition": "45.1% (active)"}
{"molecule": "O=C(Nc1ccccc1Cl)c1ccc2nsnc2c1", "inhibition": "5.72% (inactive)"}
{"molecule": "O=C(O)COc1c(Cl)cc(Cl)c2cccnc12", "inhibition": "16.4% (inactive)"}
